Compounds with a hit are over-represented: about 3.1% of the library has one in this group of screens.
LGR2 antag = Drosophila LGR2 receptor signaling inhibition; HEK293 LGR2, CRE-luciferase, bursicon-stimulated, 4 h; 0.35% of 380,000 active; inhibition, % at 9.99 µM;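 active = drop in luminescence signal, shown as inhibition above about 50% in the replicate tests, limit read from the data, passing the limit was not always enough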;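 note: agonist challenge used bursicon conditioned medium at about half maximal strength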
TROY NFkB inh = blocks TROY-dependent signaling in reporter cells | Q293 LMP1-TROYcd NF-kB luciferase reporter, 4 h | inhibition, % at 10 µM | 0.98% of 360,000 active;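 active = compounds whose plate-normalised and pattern-corrected inhibition of the luciferase reporter signal at the single screening dose is 50% or more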
PAX8 reporter = PAX8 transcriptional activity inhibition | RMG-I TPO-luciferase reporter, SteadyGlo, 24 h | inhibition, % at 12.6 µM | 1.2% of 360,000 active | AID 652154;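 active = mean replicate inhibition at least 60% with every replicate also reaching 60%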;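 note: luciferase light reporting Pax8 driven TPO promoter activity; plate controls were median of neutral control wells for no effect and mitoxantrone controls for full effect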
TWEAK-Fn14 inh = inhibitors of TWEAK-Fn14 interaction signaling; TWEAK-stimulated Fn14 reporter cells, luciferase luminescence, 8 h; 2% of 360,000 active; inhibition, % at 10 µM; in the data active = inhibition above about 50%
LMP1 NFkB inh = Epstein-Barr LMP1 NF-kappaB reporter inhibition; LMP1-induced NF-kappaB luciferase reporter cells, luminescence; 0.69% of 350,000 active; inhibition, % at 12.5 µM; in the data active = inhibition above about 41%;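 note: 0% = neutral control wells and 100% = reference inhibitor control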
EWS-Fli inh = EWS/Fli transcriptional activity inhibition. A673 NR0B1-luciferase reporter, viability-normalised. inhibition, % at 12.6 µM. 0.67% of 350,000 active;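 active = mean inhibition of at least 50% after viability correction, with every replicate also passing that limit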;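 note: firefly luciferase signal divided by Alamar Blue viability fluorescence both relative to DMSO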
DNA binding = small molecule DNA binding by fluorescence polarization. shares compounds with EWS-Fli inh. salmon sperm DNA acridine orange fluorescence polarization. AC35, µM (top dose mostly 68 µM), without a hit: at the highest dose activity change, negative = DNA binding. 2% of 640 active. AID 720586;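 active = fitted curve reaches a 35% signal fall AC35 below twice the sample's top valid tested dose, actives reach about 48 µM in these data; inactive = the rest, including activity in the rising direction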;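 note: lower polarization ratio signals compound binding to DNA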
Numbers without * were called inactive; . = not tested or not shown; [ ] = dose if it differs, or a comment.

SMILES | LGR2 antag | TROY NFkB inh | PAX8 reporter | TWEAK-Fn14 inh | LMP1 NFkB inh | EWS-Fli inh | DNA binding
O=C(Cc1ccccc1)N[C@H]1C=C[C@@H](CC(=O)N2CCCCC2)O[C@H]1CO | 3 | . | 1 | . | . | 2 | .
COc1ccc(-c2cc(=O)c3c(O)cc(O)cc3o2)cc1 | 19 | 39 | -420 | 35 | -1 | -83 | .
COc1cccc(-c2cc(NC=O)c3ncc(-c4ccc(C(C)=O)cc4)n3c2)c1 | -35 | 27 | 59 | 32 | . | 52* | -3%
Cc1noc(C)c1NC(=O)Nc1ccc2c(c1)CC(=O)N([C@H](C)CO)C[C@@H](C)[C@@H](CN(C)Cc1ccc(Cl)c(Cl)c1)O2 | -7 | . | 8 | . | . | 61* | 0%
NC(=O)c1ccccc1N/C=C/C(=O)c1ccc(F)cc1 | . | 20 | -121 | 34 | 12 | . | .
C[C@@H]1CN([C@H](C)CO)C(=O)c2cccc(NC(=O)Nc3ccc4c(c3)OCO4)c2O[C@@H]1CN(C)C(=O)NC1CCCCC1 | 1 | . | . | . | . | 4 | .
C=CCNC(=O)NC(=O)COC(=O)c1ccccc1Sc1ccc(C(F)(F)F)cc1[N+](=O)[O-] | 18 | 12 | -1 | 1 | -6 | 7 | .
CN1C(=O)c2cc(NC(=O)Cc3ccccc3)ccc2OC[C@H]2O[C@H](CC(=O)NCC3CC3)CC[C@H]21 | 25 | . | 6 | . | . | -1 | .
C[C@@H]1CN([C@@H](C)CO)C(=O)Cc2cc(N(C)C)ccc2O[C@H]1CN(C)Cc1ccc(C(=O)Nc2ccccc2N)cc1 | -17 | . | 77* | . | . | 60* | -2%[60 µM]
C=C(C(=O)c1ccccc1)C(C)C(=C)C(=O)c1ccccc1 | . | 1 | 98* | 94* | -48 | 73* | -5%
C[C@H]1CN([C@@H](C)CO)C(=O)c2cc(NS(=O)(=O)c3ccc(F)cc3)ccc2O[C@H]1CN(C)Cc1ccc(C(=O)O)cc1 | -5 | . | . | . | . | -7 | .
O=C1c2ccccc2C(=O)c2cc(N3CCCCC3)ccc21 | 97* | 83* | 9 | 101* | 45* | 83* | -10%
CCCN1C/C(=C/c2ccc3c(c2)OCO3)C(=O)/C(=C/c2ccc3c(c2)OCO3)C1 | -14 | -9 | 4 | 19 | -59 | 64* | -19%
O=C(CCNC(=O)c1ccccc1Cl)NCCc1ccc(Cl)cc1 | -5 | 6 | 18 | 14 | 1 | 9 | .
COc1ccc(/C=N/n2c(N)c(S(=O)(=O)c3cccs3)c3nc4ccccc4nc32)cc1OC | . | 5 | . | 36 | -1 | . | .
CCCNC(=O)C[C@H]1CC[C@@H]2[C@@H](COc3ccc(NC(=O)c4cccc(F)c4)cc3C(=O)N2C)O1 | -7 | . | 7 | . | . | -5 | .
COCC(C)n1c(C)cc(C(=O)COC(=O)c2c(C)nn(-c3ccccc3)c2C)c1C (stereo not drawn) | . | -3 | 5 | -18 | 6 | . | .
c1ccc(C2=NNC(=NCc3ccc4c(c3)OCO4)SC2)cc1 | 4 | -36 | . | -9 | -2 | . | .
O=C(O)c1ccc(N/N=C/c2c(F)cccc2Cl)cc1 | 76* | 35 | 82* | 95* | 14 | 75* | -5%
COc1ccccc1CNC(=O)C[C@@H]1CC[C@H]2[C@@H](COC[C@H](O)CN2C(=O)Nc2ccc(C(F)(F)F)cc2)O1 | -7 | . | 18 | . | . | 70* | 8%
COc1ccc(CNc2ncc(-c3ccc(F)cc3)n2C)c2ccccc12 | 0 | 1 | 46 | 58* | 19 | 82* | 4%
O=C(/C=C/c1ccc([N+](=O)[O-])cc1)NCCOc1ccc(F)cc1 | 29 | 5 | 9 | -23 | -2 | 1 | .
COc1cc(N2CCC(O)CC2)ccc1Nc1nnc(Cl)c(Nc2ccccc2S(C)(=O)=O)n1 | . | 18 | . | 16 | -4 | . | .
O=C(Nc1ccccc1F)N1CCCCN2[C@H](CO)[C@H](c3ccc(/C=C/c4ccccc4)cc3)[C@H]2C1 | 4 | . | -4 | . | . | 76* | -8%
CO[C@@H]1CN(C)C(=O)c2ccc(NC(C)=O)cc2OC[C@@H](C)N(C(=O)c2ccccc2F)C[C@H]1C | . | . | 2 | . | . | -11 | .
